Laboratory results as given in PubChem BioAssay AID2435 (The Scripps Research Institute Molecular Screening Center, 2010).
Hit rate of the full screen: of about 320,000 compounds, about 1,000 (0.31%) were called active.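 How the source made its calls: active means activation above the mean of all tested compounds plus 3 SD, cutoff set per screening run (cut at about 20% in these data); inactive means the rest.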 The full list was thinned out, with actives kept by preference.

target: Oxytocin receptor (Homo sapiens) (UniProt P30559); assay: human OXTR agonists, primary screen, fluorescence, CHO-OTR cells, Fluo-8 calcium (AID 2435); settings: Fluo-8 calcium fluorescence, at 3 µM, hits give high values, normalized: DMSO 0%, oxytocin 100%;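 further: peak over basal fluorescence ratio from a 100 s FLIPR kinetic read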
Sequence (P30559 whole entry, looked up): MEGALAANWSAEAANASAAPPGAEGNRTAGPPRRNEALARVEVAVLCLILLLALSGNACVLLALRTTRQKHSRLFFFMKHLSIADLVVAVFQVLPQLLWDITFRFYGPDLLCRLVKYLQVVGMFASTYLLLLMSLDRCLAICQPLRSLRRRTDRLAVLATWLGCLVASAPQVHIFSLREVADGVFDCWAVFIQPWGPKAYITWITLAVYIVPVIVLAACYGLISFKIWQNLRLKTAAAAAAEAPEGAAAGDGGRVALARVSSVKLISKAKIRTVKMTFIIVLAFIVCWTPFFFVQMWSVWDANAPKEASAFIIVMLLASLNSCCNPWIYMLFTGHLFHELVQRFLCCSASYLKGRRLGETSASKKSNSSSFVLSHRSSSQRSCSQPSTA

Row | Compound | activation
1 | CCCCCCCCCCOC(=O)Cn1c(COc2cccc(OC)c2)[n+](C)c2ccccc21 | 21.5% (active)
2 | CC(=O)c1ccc(NC(=S)NC(=O)CC(C)C)cc1 | -2.1% (inactive)
3 | Cc1cc(C)c(S(=O)(=O)N2C=CC(C(F)(F)F)=NCC2)c(C)c1 | 0.69% (inactive)
4 | COc1ccc(CNC(=O)CCC(=O)Nc2nnc(C(C)C)s2)cc1 | -0.01% (inactive)
5 | CC(C)(C)c1ccc(/C=C/C(=O)Nc2ncccn2)cc1 | -1.37% (inactive)
6 | Cc1ccc(NC(=O)CN(C)C(=O)c2cccc(S(=O)(=O)N3CCCC3)c2)cc1 | -1.01% (inactive)
7 | COc1ccc(CN2C(=O)CC(Cc3ccc(C)cc3)C2=O)cc1OC (centres undefined) | -1.49% (inactive)
8 | Cc1ccc(C(=O)Cc2nnc(C)s2)cc1 | -0.26% (inactive)
9 | O=C(Nc1ccc(S(=O)(=O)Nc2ncccn2)cc1)C12CC3CC(CC(C3)C1)C2 | -0.32% (inactive)
10 | COc1cc(OC)c(-n2cc(-c3ccc(Cl)cc3)[nH]c2=O)cc1Cl | 42.2% (active)
11 | O=C(NC(Nc1nc2ccc([N+](=O)[O-])cc2s1)(C(F)(F)F)C(F)(F)F)c1ccccc1 | 20% (active)
12 | CC1CN(S(=O)(=O)c2ccc(C(=O)NN3CCN(C)CC3)cc2)CC(C)O1 (centres undefined) | 0.04% (inactive)
13 | COc1ccc(C(=O)NC2CCN(C(=S)NCCc3ccccc3)CC2)cc1 | -0.97% (inactive)
14 | CCCCCCCCCCCCN1C(=O)CSC1c1cccnc1 (centres undefined) | -0.53% (inactive)
15 | CC(CO)(CO)NC(=O)c1ccc(=O)[nH]n1 | 45.8% (active)
16 | CCCC(=O)NC(=S)Nc1ccc(CN2CCOCC2)cc1 | 1% (inactive)
17 | Cc1ccc(C(=O)NC(=S)Nc2ccccc2C)cc1 | -1.72% (inactive)
18 | CCOc1cc(/C=C/c2nc3ccccc3c(=O)[nH]2)cc(Br)c1OC | 0.74% (inactive)
19 | CCOc1cc(-c2cc(-c3ccc(NC(C)=O)cc3)nc(N)c2C#N)ccc1O | 1.58% (inactive)
20 | COc1ccc(C(=O)NC(=S)NC2CCCCC2)cc1 | -1.13% (inactive)

Row | Compound | activation
21 | CC(O)CNCCOc1cccc(Oc2ccccc2)c1 (centres undefined) | 2.15% (inactive)
22 | CC1CCc2[nH]c3ccc(C(=O)N(C)CC(=O)Nc4cccc(F)c4)cc3c2C1 (centres undefined) | 2.82% (inactive)
23 | Cc1ccc(OCC(=O)NNC(=S)NCc2ccccc2)cc1 | -1.15% (inactive)
24 | CCCN(CC(=O)Nc1ccccc1OC)C(=O)CCC(=O)c1ccc(F)cc1 | -2.01% (inactive)
25 | CSc1ncccc1C(=O)Nc1cccc(S(=O)(=O)N2CCOCC2)c1 | 3.66% (inactive)
26 | O=C(NCc1ccccc1Cl)C1CCN(c2ncnc3c2nc2n3CCCCC2)CC1 | 0.32% (inactive)
27 | COc1cc(OC)cc(C(=O)N[C@H](C(=O)OCC(=O)NC(C)c2ccccc2)C(C)C)c1 (some centres undefined) | 76.7% (active)
28 | Cc1ccccc1NC(=O)NCC1CCN(Cc2cccc(Cl)c2)CC1 | 1.57% (inactive)
29 | Oc1ccc2ccc3cccc[n+]3c2c1 | 65.3% (active)
30 | COc1cc(C(CCN2CCN(c3ccccc3)CC2)c2c(OC)cc(OC)c3ccc(=O)oc23)cc(OC)c1OC (centres undefined) | 22.2% (active)
31 | O=C(c1ccco1)N1CCN(C(=O)C2CC(c3ccc(F)cc3)=NO2)CC1 (centres undefined) | 38.1% (active)
32 | CC(C)(c1ccccc1)c1ccc(OCCN2CCCC2)cc1 | 16% (inactive)
33 | Cc1cc2nc3n(c2cc1C)CC1CC(C(=O)NCCC(C)C)N(C)C31 (centres undefined) | 0.52% (inactive)
34 | Cc1cccc(OCC(=O)NC(=S)Nc2ccccc2N2CCOCC2)c1 | -0.15% (inactive)
35 | C=CCSc1nc(N)cc(=O)[nH]1 | 0.06% (inactive)
36 | CN(C)CCCN(C(=O)c1ccc(S(=O)(=O)N2CCCCCC2)cc1)c1nc2cc3c(cc2s1)OCCO3 | 3.02% (inactive)
37 | COc1ccc(S(=O)(=O)NCCc2c[nH]c3ccccc23)cc1OC | 4.77% (inactive)
38 | CCOc1ccc(N(C(=O)c2snc(C(N)=O)c2N)C(C(=O)NCC2CCCO2)c2c[nH]c3ccccc23)cc1 (centres undefined) | 1.87% (inactive)
39 | O=C(c1ccco1)N1CCN(C(=O)C2CC(c3ccc(Cl)c(Cl)c3)=NO2)CC1 (centres undefined) | 5.71% (inactive)
40 | O=c1c2ccccc2nc2n1C(CSc1ccc(F)cc1)CN2 (centres undefined) | 0.69% (inactive)

Row | Compound | activation
41 | CC1(C)Oc2ccc3ccc(=O)oc3c2/C(=N/O)C1=O | -0.3% (inactive)
42 | Cc1ccc(S(=O)(=O)N(C)C)cc1NC(=O)C1Cc2ccccc2CN1C(=O)c1ccco1 (centres undefined) | -0.61% (inactive)
43 | O=C(Nc1ccc(-n2ccnc2P(=O)(O)c2ccccc2)cc1)c1ccccc1Br | -0.12% (inactive)
44 | CCCCCCCCCCCCC(NC(C)=O)(C(=O)OCC)C(=O)OCC | 1.74% (inactive)
45 | CN1C(=O)c2cccc3c(N)ccc(c23)C1=O | 84.9% (active)
46 | CN(CC(=O)NCc1ccc(Cl)cc1)S(=O)(=O)c1cccs1 | 0.76% (inactive)
47 | CC1=CC2=NC(=O)/C(=C/c3coc4ccccc4c3=O)C(=N)N2O1 | 30.4% (active)
48 | CCOC(=O)N1CCN(C(=O)CSc2nc(=O)n3cccc(C)c3n2)CC1 | -0.13% (inactive)
49 | O=C(NCCC1CCCCN1S(=O)(=O)c1ccc(Cl)cc1)C(=O)NCc1ccco1 (centres undefined) | -1.1% (inactive)
50 | Cc1ccc(OCC(=O)NCCCNC(=O)c2ccco2)cc1C | 0.98% (inactive)
51 | OCCN(Cc1ccccc1)Cc1ccc(Cl)cc1 | -0.86% (inactive)
52 | O=C(OCCN=C1NS(=O)(=O)c2ccccc21)c1cccc([N+](=O)[O-])c1 | 1.88% (inactive)
53 | Cc1cc(NC(=O)CCN2CCN(Cc3ccccc3)CC2)ccc1Br | 23.2% (active)
54 | CCc1ccc(C2N3CC4([N+](=O)[O-])CN2CC([N+](=O)[O-])(C3)C4(C)C)cc1 (centres undefined) | -1.26% (inactive)
55 | Cn1c(C(=O)OC(C(=O)NC2CCCCC2)c2ccccn2)cc2sccc21 (centres undefined) | -2.18% (inactive)
56 | COC(=O)Cc1ccc(NC(=S)NCc2ccc(Cl)cc2)cc1 | 7.5% (inactive)
57 | COc1ccc([N+](=O)[O-])cc1NCC(=O)c1ccc(C)cc1 | -1.36% (inactive)
58 | Cc1cc(S(=O)(=O)c2cc3ccc(O)c(C)c3oc2=O)ccc1F | 20.6% (active)
59 | CN(C)CCCN(C(=O)c1ccc(S(=O)(=O)N2CCCc3ccccc32)cc1)c1nc2ccc(F)cc2s1 | 15.5% (inactive)
